In PubChem BioAssay AID504914 (The Scripps Research Institute Molecular Screening Center, 2011):
This is one part of the list. Unmarked numbers belong to inactive results. No rule for the calls is given here.

These compounds were tested against 5-hydroxytryptamine receptor 5A (Homo sapiens) (UniProt P47898) (assay: HTR5A inverse agonists, counter-screen for OPRM1-OPRD1 inverse agonist project, cell-based, luminescence (AID 504914;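 also: 0% = cells with DMSO and 100% = no-cell wells with DMSO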)). Settings: HTR5A-expressing cells, inverse agonism, at 9.3 µM, stronger effect = higher value.
Sequence of 5-hydroxytryptamine receptor 5A (Homo sapiens) (P47898 whole entry, looked up): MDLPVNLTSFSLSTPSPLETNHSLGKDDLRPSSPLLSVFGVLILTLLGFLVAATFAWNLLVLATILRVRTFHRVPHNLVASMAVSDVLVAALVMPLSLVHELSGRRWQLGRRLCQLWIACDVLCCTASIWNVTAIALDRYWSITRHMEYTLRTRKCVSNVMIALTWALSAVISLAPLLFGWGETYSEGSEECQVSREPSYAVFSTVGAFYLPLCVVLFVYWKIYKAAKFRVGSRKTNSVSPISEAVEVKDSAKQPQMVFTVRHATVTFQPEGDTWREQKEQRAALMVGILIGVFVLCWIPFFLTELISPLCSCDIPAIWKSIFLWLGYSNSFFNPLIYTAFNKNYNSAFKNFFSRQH

SMILES	inhibition [%]
CC1=CC(=Cc2sc3ccccc3[n+]2C)C=C(C)O1	-18.3
CCOC(=O)c1c(N)n(CCN2CCOCC2)c2nc3ccccc3nc12	-10.8
CCOC(=O)c1c(N)n(Cc2ccccc2)c2nc3ccccc3nc12	18
